Test results as given in PubChem BioAssay AID488969 (Vanderbilt High Throughput Screening Facility, 2010).
The full ranking holds about 110,000 compounds; the median of “z-score” is about -0.1, and the highest 2% start at about 2. The sample as a whole holds a higher share of the highest values than the screen did. Activity calls are given as the source filed them.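 Rule for the calls: active = z-score in the third read window above 3 or below -3; inactive = the rest.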

Target: Metabotropic glutamate receptor 8 (Rattus norvegicus) (UniProt P70579)
Sequence (P70579 whole entry, looked up): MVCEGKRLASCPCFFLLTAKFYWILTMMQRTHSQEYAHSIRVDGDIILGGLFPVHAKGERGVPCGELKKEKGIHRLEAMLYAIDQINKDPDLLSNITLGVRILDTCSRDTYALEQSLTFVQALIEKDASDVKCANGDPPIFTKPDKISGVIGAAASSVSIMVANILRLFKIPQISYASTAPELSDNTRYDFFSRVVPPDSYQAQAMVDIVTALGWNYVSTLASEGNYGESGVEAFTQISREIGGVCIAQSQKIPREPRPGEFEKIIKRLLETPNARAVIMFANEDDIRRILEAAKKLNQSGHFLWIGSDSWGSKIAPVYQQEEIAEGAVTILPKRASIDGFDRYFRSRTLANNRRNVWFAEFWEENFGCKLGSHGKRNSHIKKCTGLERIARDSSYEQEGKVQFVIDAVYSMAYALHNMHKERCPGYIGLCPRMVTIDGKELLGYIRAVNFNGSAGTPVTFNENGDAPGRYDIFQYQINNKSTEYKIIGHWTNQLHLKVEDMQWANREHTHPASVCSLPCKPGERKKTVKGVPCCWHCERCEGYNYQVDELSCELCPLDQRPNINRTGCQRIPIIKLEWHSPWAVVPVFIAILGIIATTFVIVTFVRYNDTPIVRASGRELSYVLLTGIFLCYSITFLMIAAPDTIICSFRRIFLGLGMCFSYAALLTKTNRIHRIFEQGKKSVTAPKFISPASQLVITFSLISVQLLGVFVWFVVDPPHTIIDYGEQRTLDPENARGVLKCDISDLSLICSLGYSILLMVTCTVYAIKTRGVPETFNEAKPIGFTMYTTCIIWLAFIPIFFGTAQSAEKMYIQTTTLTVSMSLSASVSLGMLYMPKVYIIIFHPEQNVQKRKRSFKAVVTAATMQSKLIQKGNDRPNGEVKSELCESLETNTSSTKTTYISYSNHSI
Assay: rat mGluR8 modulators via GIRK flux, primary screen, cell-based, thallium flux, HTS (AID 488969)
Conditions: HEK293 rat mGluR8, GIRK (G protein-gated inwardly rectifying potassium channel) thallium flux, FluoZin2; at 10 µM; stronger effect = higher value; submaximal glutamate (EC20) added with thallium

Row | SMILES | z-score
1 | CC(C)C1Oc2ccccc2N(CC(=O)NCCCN2C(C)CCCC2C)C1=O (stereo not drawn) | 0.132
2 | C1CCCC(N2CCNCC2)CC1 | 0.33
3 | CCn1c2ccccc2c2cc(/C=N/n3c(C)nnc3C)ccc21 | -1.04
4 | O=C(COc1ccccc1)N1CCN(S(=O)(=O)Cc2ccccc2)CC1 | 0.0406
5 | Cc1ccc2nc(NC(=S)NC(=O)c3cccs3)sc2c1 | 4.64 (active)
6 | CN1CCN(C(=O)c2ccccc2N(Cc2ccccc2)S(=O)(=O)c2ccccc2)CC1 | -0.185
7 | O=C(Nc1nc(-c2ccccc2)cs1)c1ccc(Br)o1 | 2.96
8 | O=C(NCc1ccc2c(c1)OCO2)c1cc2ccccc2o1 | -0.522
9 | Cc1nnc(NC(=O)CSc2nc(C(C)C)nc3sc(C)c(C)c23)s1 | -0.837
10 | CCOC(=O)C1=C(C)N=c2s/c(=C/c3ccccc3)c(=O)n2C1c1ccc(OC)c(OC)c1 (stereo not drawn) | -0.183
11 | O=C(COc1ccccc1O)Nc1ccc(Cl)cc1 | -0.0165
12 | CCOc1cccc(C(=O)Nc2ccc3oc(Cc4ccc(Cl)cc4)nc3c2)c1 | -0.351
13 | C(=C\c1cccc2ccccc12)/c1nnc(-c2cccs2)o1 | -0.201
14 | COc1ccc(/C=N/NC(=O)C(=O)Nc2ccccn2)cc1OC | 0.813
15 | O=C(NN=C1CCCCCCC1)C(=O)NC1CCCCC1 | 0.327
16 | CCOc1cc(-c2nc(-c3cc(OC)c(OC)c(OC)c3)no2)cc(OCC)c1OCC | 0.87
17 | CC(=O)c1ccc(OCCCC(=O)Nc2ccc(C)c(S(=O)(=O)N(C)C)c2)cc1 | 0.136
18 | COc1ccc(C(=O)C(OC(=O)c2ccccc2Cl)c2ccccc2)cc1 (stereo not drawn) | -0.172
19 | COc1cc(NC(=O)CSCc2cnn(-c3ccccc3)c2-n2cccc2)cc(OC)c1 | 7.86 (active)
20 | CCOC(=O)Cc1csc(NC(=O)CC)n1 | 1.77
21 | Cc1ccc2cccc(NC(=S)NC(=O)c3ccn(C)n3)c2n1 | 6.02 (active)
22 | CCOc1cc(/C=N/O)cc(Br)c1OCC | -0.564
23 | COc1ccc(OC)c(NC(=O)CSc2nnc(CNC(=O)c3ccco3)o2)c1 | -0.27

Row | SMILES | z-score
24 | CCOc1ccc(C(CC(=O)O)NC(=O)c2sc3ccccc3c2Cl)cc1 (stereo not drawn) | -0.958
25 | N=c1n(CCN2CCCCC2)c2ccccc2n1CC(O)COc1ccccc1 (stereo not drawn) | 1.11
26 | Cc1sc2nc(CN3CCCCC3)nc(Cl)c2c1C | -0.502
27 | CC(C)C(=O)NCCc1nc2ccccc2n1C | 0.0935
28 | Cn1c(SCC(=O)N2c3ccccc3CCc3ccccc32)nnc1-c1cc2ccccc2cc1O | -0.13
29 | O=C(O)CCSc1nc2ccccc2n1CCOc1ccccc1 | 0.105
30 | O=C(CSCCO)Nc1cccc(C(F)(F)F)c1 | 0.657
31 | Cc1nc2ccccc2nc1OCC(=O)N1CCN(c2ccccc2)CC1 | -0.273
32 | Cc1ccc(-c2c(C)n([O-])c3c([n+]2=O)CCCCC3)o1 | -0.48
33 | COc1cccc(C(=O)Nc2nnc(-c3cccs3)o2)c1 | 0.124
34 | c1ccc(-c2noc(CSc3nnnn3C3CCCCC3)n2)cc1 | -0.0529
35 | CCOC(=O)c1nnn(-c2nonc2N)c1COc1ccc(F)cc1 | -0.0888
36 | Cc1ccc(-c2nn(CC(=O)Nc3cccnc3)c(=O)c3ccccc23)cc1 | -0.291
37 | CC(C)(C)NC(=O)COC(=O)c1ccccc1OCC(=O)Nc1ccc(Br)cc1 | -0.154
38 | Cc1ccc([N+](=O)[O-])cc1N/C=C/C(=O)c1ccco1 | -0.039
39 | COc1ccc(N=c2oc3cc(O)ccc3cc2C(=O)NCC2CCCO2)c(OC)c1 (stereo not drawn) | -0.403
40 | O=C(Nc1cc(Cl)ccc1Oc1ccccc1)c1ccccc1F | 3.37 (active)
41 | O=C(Cc1csc(-c2ccccc2)n1)NCc1ccc(F)cc1 | -0.252
42 | O=C(Nc1nc2ccccc2s1)c1cc(-c2ccccc2)nn1-c1ccccc1 | 1.18
43 | COc1ccccc1N1CCN(Cc2cc(Br)c(O)c3ncccc23)CC1 | 3.32 (active)
44 | O=c1c2ccccc2nc(-c2cccc(Cl)c2)n1O | 1.74
45 | Cc1ccc(-n2nc(-c3cccnc3)cc2C(=O)N2CCOCC2)c(C)c1 | 0.372
46 | Cc1cccc(NC(=O)CN2C(=O)N/C(=C/c3ccc(C)o3)C2=O)c1 | 0.0879

Row | SMILES | z-score
47 | Nn1c(-c2cccc(Br)c2)n[nH]c1=S | -0.267
48 | O=C(Nc1nnc(SCc2ccc(F)cc2)s1)C1CC(=O)N(c2ccc3c(c2)OCCO3)C1 (stereo not drawn) | 3.68 (active)
49 | C=C(C)CNC(=S)N/N=C/c1ccc(N2CCOCC2)cc1 | 0.134
50 | NC(=O)c1ccc(F)cc1 | 0.635
51 | CC(=C1C(=O)c2ccccc2C1=O)N1CCN(C/C=C/c2ccccc2)CC1 | 2.04
52 | COc1ccc(C2C3=C(CC(C)(C)CC3=O)Oc3ncn(CCO)c(=N)c32)cc1OC (stereo not drawn) | 0.234
53 | CCOC(=O)N1CCN(Cc2nc(N)nc(Nc3ccc(OCC)cc3)n2)CC1 | -0.27
54 | COC(=O)CSc1nc(NC#N)nc(NC(C)C)n1 | -0.00648
55 | O=C(NO)c1ccc(OC(F)F)cc1 | 0.319
56 | CC(C)C(C)(C#N)NC(=O)CSc1nnc(-c2ccccc2)o1 (stereo not drawn) | -0.849
57 | CC1(C)CC(=O)C2=C(C1)NC(=O)CC2c1ccc(F)cc1 (stereo not drawn) | -0.481
58 | CC(NC(=O)c1ccc(F)cc1)c1nc2ccccc2n1Cc1ccccc1F (stereo not drawn) | -0.254
59 | Cc1cccc(C)c1N1CCc2cn[nH]c21 | -0.273
60 | Cc1cc(N2CCCCC2)nc(NCc2ccccc2)n1 | 0.794
61 | O=C(NC(=S)Nc1ccccc1)c1cc(-c2ccccc2)nc2ccccc12 | 9.35 (active)
62 | Nc1nc(SCC(=O)N2CCCC2)[nH]c(=O)c1NC(=O)c1ccco1 | 0.975
63 | Oc1c(C=NCc2ccncc2)sc2ccccc12 | 2.11
64 | CCN1CCN(C(=O)c2ccc3c(=O)n(C4CCCC4)c(=S)[nH]c3c2)CC1 | 5.09 (active)
65 | CCOC(=O)C1[C@H]2C(=O)N(C(C)c3ccc(OC)cc3)C[C@]23C=C[C@H]1O3 (stereo partly drawn) | 0.209
66 | CN(C)/C=N/C(=S)Nc1ccccc1F | 0.0261
67 | Cc1noc(C)c1COc1cccc(C(=O)OCC(=O)NC(=O)c2ccc(OC(F)F)cc2)c1 | -0.262
68 | COc1ccc(-c2nnc(-c3cccs3)o2)cc1OC | -0.0864
69 | O=C(N/N=C\c1ccc(Sc2ccccn2)o1)c1cccc(Br)c1 | 1.77

Row | SMILES | z-score
70 | N#C/C(=C\c1ccc(N2CCCC2)c([N+](=O)[O-])c1)c1nc2ccccc2[nH]1 | 0.221
71 | COC(=O)c1ccccc1NC(=O)C1CC(=O)N(c2ccc(C)cc2)C1 (stereo not drawn) | -0.265
72 | CCCc1nn(C(=O)c2ccccc2)c2c1C(=O)CC(C)(C)C2 | 0.0989
73 | COC(=O)Cc1ccc(NC(=O)c2cccs2)cc1 | 0.153
74 | Fc1ccccc1CSc1nc2ccccc2[nH]1 | 0.129
75 | C=CCNC(=O)c1nn2cccnc2c1Cl | -0.068
76 | Fc1ccc2nc(Nc3nc4c(F)cc(F)cc4s3)sc2c1 | 6.16 (active)
77 | COc1cc(C)c(N)cc1C(C)C | 2.12
78 | O=C(CN1C(=O)c2ccccc2C1=O)NCCc1c[nH]c2ccccc12 | -0.164
79 | O=C(NC(=S)Nc1ccc(Cl)cn1)C(c1ccccc1)c1ccccc1 | 0.284
80 | O=C(N/N=C\c1cc(Br)cs1)C1COc2ccccc2O1 (stereo not drawn) | 2.32
81 | CCN(CC)CCn1c(=S)[nH]c2ccccc2c1=O | -2.46
82 | C1=C(CCNc2nnnn2-c2ccccc2)CCCC1 | -0.26
83 | O=S(=O)(N/N=C/c1ccc(OC2CSC2)cc1)c1ccccc1 | -0.00217
84 | CCn1c(SCc2ccc([N+](=O)[O-])cc2)nnc1C(C)NC(=O)c1ccc(C)cc1 (stereo not drawn) | -0.256
85 | COc1ccccc1NC(=O)C(=O)NNC(=O)c1ccco1 | 2.81
86 | c1ccc(COc2ccc(OCCCCN3CCCC3)cc2)cc1 | 0.565
87 | CCOC(=O)N1CCN(C(=O)CSc2ncccn2)CC1 | 0.107
88 | CC(C)CC(=O)NC(=S)Nc1nc(-c2ccc(Cl)cc2)cs1 | 0.0823
89 | COc1ccc(N2CCN(C(=O)CN(c3ccccc3)S(=O)(=O)c3ccc(OC)cc3)CC2)cc1 | -0.0102
90 | CCN(CC)c1ccc(C(=O)O)cc1 | -0.133
91 | Cc1cc2c(cc1C)NC1(C(=O)Nc3ccccc31)C1=C(CC(C)(C)CC1=O)N2 (stereo not drawn) | 0.0524
92 | CC(C)C(=O)NC(=S)Nc1ccccc1C(F)(F)F | 0.0217

Row | SMILES | z-score
93 | N=c1oc2ccccc2cc1-c1nc(-c2ccc(Cl)cc2)cs1 | -0.248
94 | O=C(Nc1nnc(-c2ccc3c(c2)OCCO3)o1)c1ccc(Cc2ccccc2)cc1 | -0.048
95 | CC(C)CCn1c(CN2CCN(Cc3ccccc3)CC2)nc2c1c(=O)[nH]c(=O)n2C | 5.8 (active)
96 | NS(=O)(=O)c1ccc(NC(=O)COC(=O)CCC2CCCCC2)cc1 | -0.157
97 | COc1cc(NC(=O)COC(=O)CNC(=O)c2ccc(Cl)cc2)c(C)cc1[N+](=O)[O-] | -0.644
98 | CC(NC(=O)C1CCC1)c1ccc(Br)cc1 (stereo not drawn) | -0.264
99 | CC(=O)CN1Cc2ccccc2/C1=N\C(=O)Nc1ccccc1 | 3.19 (active)
100 | CCOn1c(=O)c(-c2cccs2)[n+]([O-])c2ccccc21 | -2.21
101 | CCN(CC)C(=O)C1CC(=O)OC12CCCCC2 (stereo not drawn) | -0.477
102 | Cc1ccc(C(=O)NC(=S)Nc2ccccc2C(F)(F)F)c(C)c1 | 0.996
103 | Cc1cccc(-c2n[nH]c(=S)n2/N=C/c2ccc(C)s2)c1 | 0.7
104 | COc1ccc(OCc2nc(N)nc(Nc3ccccc3)n2)cc1 | 5.72 (active)
105 | Cc1ccc(NC2=NC(=S)N(CC#N)C23CCCCC3)cc1 | 3.98 (active)
106 | CCN1C(c2ccccc2)=C(c2ccccc2)S/C1=C/C=C1\SC(=S)N(C)C1=O | -0.0724
107 | C/C(=N\NC(=O)c1c(Cl)c(C)nn1C)c1ccc(NC(=O)COc2ccc(Cl)cc2C)cc1 | 0.132
108 | COc1ccc(S(=O)(=O)Cc2ccc(C(=O)NCc3cccnc3)o2)cc1 | -0.0868
109 | CC(=O)N(c1nc(CCl)cs1)c1c(C)cc(C)cc1C | 1.43
110 | C=CCN1C(=O)/C(=C2/Sc3ccccc3N2CCCS(=O)(=O)O)SC1=S | -0.352
111 | CC(NC(=O)Nc1nnc(C(F)(F)F)s1)N1C(=O)C2C3C=CC(C3)C2C1=O (stereo not drawn) | 0.0447
112 | Cc1cccc(C(=O)NC(=S)N2CCN(C(=S)NC(=O)c3cccc(C)c3)CC2)c1 | 0.153
113 | COCCNC(=O)/C(C#N)=C/c1ccc(-c2ccc(S(=O)(=O)N3CCOCC3)cc2)o1 | -0.137
